Most compounds without a hit are left out; they make up all but 2% or so of the library.
GC-B act: GC-B (human) receptor activation | P20594 | HEK293-GC-B cells, CNP EC30, cGMP TR-FRET; 0% at EC30 CNP, 100% saturating CNP | activation, % at 10 µM | actives 0.11% (n = 370,000) | AID 1920062;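 active = activation at 10 µM reaching about 35% in either raw or pattern-adjusted values, limit read from the data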
Neddyl block: cullin neddylation inhibition | inhibition, % at 25 µM | TR-FRET cullin neddylation, biochemical | actives 0.58% (n = 360,000) | P61081+Q13564; in the data active = inhibition above about 36%
APOBEC3G inh: APOBEC3G (human) deaminase inhibition | Q9HC16 | actives 0.28% (n = 330,000) | inhibition, % at 20 µM | recombinant A3G, ssDNA deamination FAM/TAMRA fluorescence;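 active = inhibition of at least 40% at 20 µM, with no more than 30% in the related APOBEC3A deaminase screen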;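 also: plate controls were DMSO wells with A3G for no effect and wells lacking A3G enzyme for full effect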
Target sequence (Q9HC16 whole entry, looked up): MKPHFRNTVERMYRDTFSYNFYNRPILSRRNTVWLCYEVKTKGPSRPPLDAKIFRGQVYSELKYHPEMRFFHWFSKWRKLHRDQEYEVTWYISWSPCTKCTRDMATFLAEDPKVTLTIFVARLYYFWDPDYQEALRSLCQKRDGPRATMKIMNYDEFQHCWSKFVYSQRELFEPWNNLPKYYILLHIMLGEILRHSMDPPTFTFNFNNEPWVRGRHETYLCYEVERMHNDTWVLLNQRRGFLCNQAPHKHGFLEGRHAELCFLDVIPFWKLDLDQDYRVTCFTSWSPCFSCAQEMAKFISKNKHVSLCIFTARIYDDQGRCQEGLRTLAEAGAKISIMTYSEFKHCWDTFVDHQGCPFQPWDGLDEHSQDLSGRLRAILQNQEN
A3A deaminase: blocks human APOBEC3A ssDNA deamination | P31941 | recombinant A3A, FAM/TAMRA ssDNA deamination fluorescence | inhibition, % at 20 µM | actives 0.41% (n = 330,000) | AID 493011;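 active = at least 40% inhibition at 20 µM here, with at most 30% in a related deaminase screen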;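 also: plate controls were A3A with DMSO for no effect and wells lacking A3A enzyme for full effect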
Target sequence (P31941 whole entry, looked up): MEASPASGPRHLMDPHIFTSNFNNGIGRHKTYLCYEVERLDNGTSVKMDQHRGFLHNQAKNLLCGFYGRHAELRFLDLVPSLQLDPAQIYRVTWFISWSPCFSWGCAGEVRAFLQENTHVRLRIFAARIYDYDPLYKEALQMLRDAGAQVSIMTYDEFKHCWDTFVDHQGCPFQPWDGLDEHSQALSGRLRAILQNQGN
GC-A act: GC-A (human) enzyme activation | P16066 | actives 0.14% (n = 370,000) | AID 1671463 | HEK293 GC-A cells, cGMP TR-FRET, EC30 ANP; 0% at EC30 ANP, 100% saturating ANP | activation, % at 10 µM; in the data active = activation above about 40%
PfGluPho inh: PfG6PD (Plasmodium falciparum) enzyme inhibition; actives 0.78% (n = 350,000); AID 504690; PfGluPho enzyme, NADPH resazurin-diaphorase fluorescence; inhibition, % at 20 µM;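 active = inhibition reaching at least a set limit at 20 µM in the primary screen, cut at about 59% in these data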;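 also: 0% = DMSO wells with substrate and 100% = DMSO wells lacking glucose-6-phosphate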
PfGluPho conf: confirmation of Plasmodium falciparum G6PD inhibitors | inhibition, % at 20 µM | AID 504753 | shares compounds with PfGluPho inh | actives 34% (n = 2,400) | recombinant PfGluPho, NADPH-diaphorase-resazurin fluorescence;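 active = inhibition of at least 50% at 20 µM in any single replicate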;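 also: 0% = DMSO with substrate and 100% = DMSO lacking glucose-6-phosphate substrate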
Diaphorase 10uM: inhibits diaphorase or oxidizes, flagging false PfG6PD hits. inhibition, % at 20 µM. diaphorase-coupled resazurin reduction, fluorescence, NADPH 10 uM. actives 39% (n = 820). shares compounds with PfGluPho inh. AID 504862;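 active = average inhibition reaching 50% or more with the compound at 20 µM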;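 also: resorufin red fluorescence formed as diaphorase reduces resazurin using NADPH; 0% = DMSO with enzyme and 100% = DMSO without enzyme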
Diaphorase 30uM: diaphorase inhibition or oxidation at 30 uM NADPH; actives 29% (n = 820); shares compounds with PfGluPho inh; Diaphorase/resazurin coupled assay, resorufin fluorescence; AID 504863; inhibition, % at 20 µM;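 active = inhibition averaging 50% or more, tested at 20 µM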;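 also: 0% = DMSO with enzyme and 100% = DMSO wells lacking diaphorase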
Numbers without * were called inactive; / = not tested or not shown.

SMILES | GC-B act | Neddyl block | APOBEC3G inh | A3A deaminase | GC-A act | PfGluPho inh | PfGluPho conf | others
CCN(CC)c1cc(C)c2cc(NC(=O)c3ccccc3F)ccc2n1 | 5 | 15 | 39 | -3 | 13 | 12 | /
CCOc1cc(C2C(C#N)=C(N)OC3=C2C(=O)CC(C)(C)C3)cc([N+](=O)[O-])c1O (configuration not stated) | -8 | -50 | -5 | 0 | -3 | -1 | /
COc1cccc(C(=O)Nc2sc3c(c2C(=O)O)CCCC3)c1 | -3 | 31 | -7 | -1 | -1 | 88* | 41
CCCn1c(C)cc(/C=C(\C#N)C(=O)OCC(=O)Nc2ccc(OC)c(Cl)c2)c1C | -2 | / | -3 | 5 | -4 | -12 | /
C=CS(=O)(=O)N(Cc1nnn(Cc2ccccc2)c1Br)[C@@H](CC(C)C)C(=O)OC | 1 | / | / | / | -3 | / | /
O=C(CN1CCN(c2ccc(O)cc2)CC1)Nc1ccc2c(c1)OCCCO2 | 1 | 7 | 26 | 3 | 1 | 79* | 27
S=C(N/N=C/c1ccc2ncccc2c1)Nc1cccnc1 | 2 | -34 | -11 | -3 | -4 | 69* | 9
CCOC(=O)c1sc(=S)n(C)c1NC(=O)c1ccccc1 | 7 | -2 | 37 | -5 | 1 | 64* | 28
O=C(Nc1ccc(N2CCOCC2)c(Cl)c1)c1ccc(F)cc1 | 7 | 4 | -1 | 0 | 1 | 94* | 27
O=c1[nH]c(=O)c2[nH]c(=S)n(-c3ccccc3)c2[nH]1 | -1 | 1 | / | / | 3 | 64* | 37
COc1ccc(C2(CNC(=O)c3ccc(OC)c([N+](=O)[O-])c3)CCCCC2)cc1OC | -4 | -18 | -10 | -5 | -5 | 85* | 53* | Diaphorase 10uM=54*;Diaphorase 30uM=43
Cc1ccc2nc(SCC(=O)c3ccc(Cl)s3)[nH]c2c1 | -7 | -29 | -6 | 1 | -5 | 62* | 5
COCC(C)n1c(C)cc(C(=O)CSc2nc(C)c(C)c(C)n2)c1C (configuration not stated) | 3 | 16 | -8 | -2 | 3 | 60* | -12
Cn1nnnc1SCC(=O)Nc1nn(-c2ccccc2)nc1C(N)=O | 2 | / | -13 | 3 | -1 | -8 | /
N=C1SCC(=O)N1c1ccccc1Cl | 2 | -1 | -5 | -1 | 8 | 4 | /
Cc1cc2nc(-c3ccc(SCc4ccc(C(=O)O)cc4)nc3)[nH]c2cc1C | 0 | 38 | / | / | -3 | 72* | 30
Oc1ccc(N2CCN(C(c3cccs3)c3nnnn3CCc3ccccc3)CC2)cc1 (configuration not stated) | -21 | 3 | 18 | 0 | -26 | 66* | 8
CN(Cc1cn(CC2CCCCC2)nn1)S(=O)(=O)c1ccccc1Br | 2 | / | / | / | 2 | / | /
COC(=O)C1=C(C)N(Cc2ccc(C(F)(F)F)cc2)C(=NCc2ccccc2C(F)(F)F)NC1c1ccc(Cl)cc1 (configuration not stated) | -5 | / | / | / | -7 | / | /
COc1ccc2ccccc2c1-c1sc(Nc2ccccc2)n[n+]1-c1ccc(F)cc1 | -19 | -32 | -7 | 2 | -8 | 99* | 79* | Diaphorase 10uM=75*;Diaphorase 30uM=59*
CC(C)C[C@@H]1COc2cc(Br)ccc2S(=O)(=O)N1Cc1cn(Cc2ccc(Br)cc2)nn1 | 3 | / | / | / | -2 | / | /
CCn1c([N+](=O)[O-])nc2c1c(=O)[nH]c(=O)n2C | -1 | -22 | / | / | 6 | 67* | 52* | Diaphorase 10uM=37;Diaphorase 30uM=32
O=[N+]([O-])c1cnc(Sc2ccncn2)c([N+](=O)[O-])c1 | 7 | -19 | / | / | 24 | 80* | 59* | Diaphorase 10uM=9;Diaphorase 30uM=13
Cc1ccc(-n2nnnc2-c2ccccc2Br)cc1 | -3 | -2 | -2 | -2 | -1 | 62* | 22
CC(=NNC(=S)N1CCN(c2ccccn2)CC1)c1ccccn1 | 0 | -12 | / | / | -4 | 84* | 30
SMILES | GC-B act | Neddyl block | APOBEC3G inh | A3A deaminase | GC-A act | PfGluPho inh | PfGluPho conf | others
C=CCN1[C@H](CC(C)C)COc2cc(N3CCCC3)ccc2S1(=O)=O | 2 | / | / | / | 0 | / | /
Cc1cc(C(=O)COc2cccc(-n3cnnn3)c2)c(C)n1-c1ccccc1 | -3 | -8 | -1 | 0 | -3 | 74* | 26
CC(C)C[C@H]1COc2cccc(F)c2S(=O)(=O)N1Cc1cn(CCC2OCCO2)nn1 | 10 | / | / | / | 3 | / | /
c1ccc(Nc2nnc(-c3ccc4c(c3)OCO4)o2)cc1 | 6 | / | / | / | 4 | / | /
COc1ccc2nc3ccccc3nc2c1N | -3 | -55 | 8 | -2 | -8 | 71* | 14
COC(=O)C1CN(C2CCCC2)CCS(=O)(=O)N1Cc1cn(Cc2ccccc2)nn1 (configuration not stated) | 5 | / | / | / | 1 | / | /
CCC(C)C(=O)Nc1nc(-c2ccc3c(c2)NC(=O)CO3)cs1 (configuration not stated) | 0 | 3 | -8 | -8 | 3 | 64* | 14
CC(C)(C)S(=O)(=O)N1Cc2cc(CO)ccc2[C@@H]1CCO | 3 | / | / | / | 2 | / | /
CCOC(=O)C1CCN(C(=O)COC(=O)CSc2ccc([N+](=O)[O-])cc2)CC1 | 1 | -10 | -9 | 1 | 4 | 42 | /
COc1cccc(NC(=O)c2ccc3c(c2)N(C)CCS3)c1 | 1 | / | 0 | -1 | 3 | 94* | 27
CCCc1nc(SCC(=O)c2ccccc2)c2c(=O)n(C)c(=O)n(C)c2n1 | 12 | -1 | -7 | -1 | 3 | 71* | 24
COC(=O)C/C=C/[C@@H](C)[C@H](NC(=O)OCC(Cl)(Cl)Cl)c1ccc(-c2ccccc2)cc1 | -11 | / | / | / | 1 | / | /
Cc1ccc(Cn2c(C(C)Nc3nc(-c4ccc(F)cc4)cs3)nc3cc(C(=O)NCCCO)ccc32)cc1 (configuration not stated) | 23 | 2 | 5 | -2 | 25 | 12 | /
CCOc1ccc(-n2c(COc3ccc(Cl)cc3)nnc2SCC(=O)Nc2ccc(OCc3ccccc3)cc2)cc1 | 1 | / | / | / | 0 | / | /
CCOc1ccc(Cl)cc1/C=N/NC(N)=O | -6 | 8 | -6 | -1 | -1 | 79* | 53* | Diaphorase 10uM=47;Diaphorase 30uM=38
CSCc1c(C(=O)Nc2ccc3c(c2)OCO3)oc2ccccc12 | -1 | 8 | -10 | -1 | 0 | 68* | 3
CC(=O)NC(c1ccccc1)c1c(O)ccc2ccccc12 (configuration not stated) | -6 | 34 | 2 | 3 | -7 | 13 | /
O=c1c(-c2cccs2)nc2ccccc2n1C(c1ccccn1)c1nc2ccccc2[nH]1 (configuration not stated) | -14 | / | / | / | -2 | / | /
COC[C@H]1CCCN1c1cccc2c1S(=O)(=O)N(C1CC1)CC[C@@H](C)O2 | 0 | / | / | / | 2 | / | /
